Results published in PubChem BioAssay (NCATS).
Results filed as inconclusive are left out. Activity calls are given as the source filed them. Unless noted, the call rests on the fitted dose curve; in most records, active means well fitted curve in the direction sought with a large enough effect; inconclusive means small, poorly fitted or top-dose-only effect, or another doubt; inactive means no such curve, though single readings can be large; an effect the other way counts as inactive or inconclusive.

Legend:
[1] = Cell Viability - SK-N-SH (AID 435; calls by dose curve;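 further: potency means the concentration at half of the fitted maximal effect; compound exposure lasted 40 h at 37 °C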); conditions: SK-N-SH neuroblastoma cell viability qHTS
Method in brief: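 SK-N-SH neuroblastoma cells (1500/well) treated 40 h at 37 °C in complete medium; viability read as cellular ATP by CellTiter-Glo luminescence. Normalized to DMSO and 100 uM tamoxifen; AC50 from Hill fits of qHTS concentration-response.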

[2] = target: Mitogen-activated protein kinase 10 (Mus musculus) (UniProt Q61831); experiment: JNK3 AlphaScreen Assay (AID 530; active means well fitted curve in either direction with a large enough effect, not every such curve was filed as active;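 further: kinase came from lysate of stimulated human HepG2 cells; signal reports phosphorylation of biotinylated GST-cJun 1-79 at Ser73 with 10 µM ATP; on the % scale 0 is the no-effect control and ±100 the full control effect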); conditions: JNK3 lysate, c-Jun phosphorylation; series mostly up to 57.1 µM
Method in brief: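 Inhibitors reduce antibody binding to phosphorylated biotin-cJun, lowering AlphaScreen luminescence. Lysates from HepG2 cells pre-activated by IL-1beta plus TNF-alpha supplied JNK3; compounds were titrated.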

[3] = Cell Viability - SH-SY5Y (AID 544); conditions: SH-SY5Y neuroblastoma cell viability; viability change, negative = cytotoxic: at 92.2 µM (top of the series); further: nearly all actives have a fitted effect of over 55% in size
Method in brief: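 SH-SY5Y human neuroblastoma cells (1500/well) incubated 5 h, then compound-treated 40 h at 37 °C in complete medium. Viability read as intracellular ATP by CellTiter-Glo luminescence after 20 min; AC50 from Hill-equation fits of qHTS concentration-response.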

[4] = Cell Viability - Renal Proximal Tubule (AID 545); conditions: renal proximal tubule cells viability; series mostly up to 91.7 µM; further: nearly all actives have a fitted effect of over 40% in size
Method in brief: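 Rat renal proximal tubule primary cells, 1000/well, exposed to compounds for 40 hr at 37 °C in complete medium; cellular ATP read by CellTiter-Glo luminescence. AC50 from concentration-response fitted with standard Hill equation.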

[5] = Cellular Toxicity (caspase-3) HepG2 (AID 654); conditions: HepG2 caspase-3 activation, luminescence, 0% = DMSO only, 100% = tamoxifen; series mostly up to 92.2 µM;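 further: cells exposed to compound for 16 hours before reading; 0% = DMSO alone and 100% = caspase signal from 100 µM tamoxifen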
Method in brief: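 HepG2 cells (1500/well) were treated 16 h at 37 °C in complete medium, then caspase 3/7 activity was read by Caspase-Glo luminescence. Data were normalized to DMSO and 100 uM tamoxifen; AC50 came from Hill-equation fits of qHTS concentration-response.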

[6] = Cellular Toxicity (caspase-3) SHSY5Y (AID 657); conditions: SH-SY5Y caspase-3 activation, DMSO zero, 10 µM staurosporine = 100%; series mostly up to 91.7 µM
Method in brief: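 SH-SY5Y human neuroblastoma cells, 1500/well, exposed to compound for 16 hours at 37 °C in complete medium. Caspase-3/7 activity read by Caspase-Glo luminescence after 1 hr at room temperature, normalized to DMSO and 10 uM staurosporine; AC50 from Hill fit.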

[7] = Cellular Toxicity (caspase-3) N2a (AID 665); conditions: N2a cells, luminescence, normalized: DMSO 0%, 10 µM staurosporine 100%; series mostly up to 92.2 µM;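 further: compound exposure lasted 16 h at 37 °C before readout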
Method in brief: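 Mouse N2a neuroblastoma cells, 1500 per well, treated 16 h at 37 °C in complete medium; caspase-3/7 activity by Caspase-Glo luminescence after 1 h. Normalized to DMSO and 10 uM staurosporine; AC50 from Hill fits.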

[8] = MultiTox-Fluor Cytotoxicity Assay - LYMP1-002 - Live Cells (AID 955); conditions: LYMP1-002 lymphoblastoid live-cell protease fluorescence viability; series mostly up to 46.1 µM; further: on the % scale 0 is the no-effect control and ±100 the full control effect
Method in brief: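 Human lymphoblastoid LYMP1-002 cells, 2500/well, treated 16 h at 37 C in complete medium. Live-cell protease activity via GF-AFC fluorescence (Ex/Em 405/510) after 60 min reagent incubation; AC50 from Hill fits.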

[9] = Cell Viability - LYMP2-009 (AID 968); conditions: LYMP2-009 lymphoblastoid cell viability; series mostly up to 92.2 µM;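 further: 0% = DMSO alone and the full-kill end = tetraoctylammonium bromide at 92 µM; nearly all actives have a fitted effect of over 55% in size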
[10] = Cell Viability - LYMP2-011 (AID 969); conditions: LYMP2-011 lymphoblastoid cells viability; series mostly up to 92.2 µM;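 further: cells exposed to compound for 24 hours; 0% = DMSO only and full inhibition = 92 µM tetraoctylammonium bromide; nearly all actives have a fitted effect of over 60% in size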
Method in brief: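 2500 cells/well in complete medium, compound-treated 24 h at 37 C. Viability read as intracellular ATP by CellTiter-Glo luminescence after 30 min at room temperature. AC50 from Hill fits of qHTS concentration-response data.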

[11] = Cell Viability - LYMP2-025 (AID 976); conditions: LYMP2-025 lymphoblastoid cell viability; series mostly up to 92.2 µM;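 further: plate controls were DMSO only for no effect and tetraoctylammonium bromide control for full effect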
Method in brief: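 Human lymphoblastoid LYMP2-025 cells, 2500/well, exposed 24 h at 37 C in complete medium in 1536-well qHTS. Viability as cellular ATP by CellTiter-Glo luminescence; AC50 from Hill fits of concentration-response data.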

[12] = Cell Viability - LYMP2-008 (AID 980); conditions: LYMP2-008 lymphoblastoid cell viability, qHTS; series mostly up to 92.2 µM; further: on the % scale 0 is the no-effect control and ±100 the full control effect; nearly all actives have a fitted effect of over 60% in size
Method in brief: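 LYMP2-008 lymphoblastoid cells (2500/well) plated 5 h, then treated 24 h at 37 C in complete medium. Viability read as intracellular ATP by CellTiter-Glo luminescence after 30 min at room temperature; AC50 from Hill fits.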

[13] = Cell Viability - LYMP2-012 (AID 982); conditions: LYMP2-012 lymphoblastoid cell viability qHTS; series mostly up to 92.2 µM;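 further: cellular ATP by luciferase luminescence where a drop means cytotoxicity; cells exposed to compound for one day before reading; 0% = DMSO only and full loss = 92 µM tetraoctylammonium bromide; nearly all actives have a fitted effect of over 55% in size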
[14] = Cell Viability - LYMP1-002 - Assay at 24 hr (AID 993); conditions: LYMP1-002 lymphoblastoid cells viability; series mostly up to 92.2 µM; further: on the % scale 0 is the no-effect control and ±100 the full control effect
Method in brief: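 Human lymphoblastoid LYMP1-002 cells (2500/well) treated 24 h at 37 °C; viability as intracellular ATP by CellTiter-Glo luminescence. Tetraoctylammonium bromide as positive control; AC50 from Hill-equation fits of qHTS concentration-response.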

[15] = target: Peroxisome proliferator-activated receptor gamma (Homo sapiens) (UniProt P37231); experiment: qHTS assay for small molecule agonists of peroxisome proliferator-activated receptor gamma signaling (AID 588536; active means well fitted curve in the direction sought with a large enough effect in the signal ratio, with a control signal flat, not every such curve was filed as active; the % refers to the signal ratio;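 further: 0% = DMSO basal wells and 100% = rosiglitazone at 2 µM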); conditions: HEK293 PPARg-UAS-bla, beta-lactamase ratio, 16 h, percent of rosiglitazone response, DMSO as zero; series mostly up to 76.7 µM
Peroxisome proliferator-activated receptor gamma (Homo sapiens), sequence (P37231 whole entry, looked up): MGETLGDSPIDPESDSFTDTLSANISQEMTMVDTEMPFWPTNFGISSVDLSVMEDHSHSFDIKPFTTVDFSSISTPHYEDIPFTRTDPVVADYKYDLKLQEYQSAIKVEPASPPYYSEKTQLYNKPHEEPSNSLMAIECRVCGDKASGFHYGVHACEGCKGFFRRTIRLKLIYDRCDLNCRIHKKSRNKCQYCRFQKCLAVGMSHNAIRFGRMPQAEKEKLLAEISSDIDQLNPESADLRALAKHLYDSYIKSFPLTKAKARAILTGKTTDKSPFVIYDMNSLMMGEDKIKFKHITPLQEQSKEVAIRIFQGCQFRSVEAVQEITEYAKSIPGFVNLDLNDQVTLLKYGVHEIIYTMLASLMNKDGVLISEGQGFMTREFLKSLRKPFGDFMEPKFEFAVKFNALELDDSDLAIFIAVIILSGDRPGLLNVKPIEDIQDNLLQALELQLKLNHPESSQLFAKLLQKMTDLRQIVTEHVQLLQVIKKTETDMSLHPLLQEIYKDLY
Method in brief: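 PPAR-gamma-UAS-bla HEK293 cells in medium with 1% charcoal/dextran-treated FBS were exposed to compounds for 16 h at 37 C. Beta-lactamase activity was read with CCF4 substrate (405 nm excitation, 460/530 nm emission).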

[16] = target: Vitamin D3 receptor (Homo sapiens) (UniProt P11473); experiment: qHTS assay for small molecule agonists of vitamin D receptor signaling (AID 588543; calls by dose curve;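 further: 0% = DMSO basal and 100% = reference agonist control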); conditions: HEK293T VDR-UAS-bla, beta-lactamase ratio, 16 h; series mostly up to 76.8 µM
Vitamin D3 receptor (Homo sapiens), sequence (P11473 whole entry, looked up): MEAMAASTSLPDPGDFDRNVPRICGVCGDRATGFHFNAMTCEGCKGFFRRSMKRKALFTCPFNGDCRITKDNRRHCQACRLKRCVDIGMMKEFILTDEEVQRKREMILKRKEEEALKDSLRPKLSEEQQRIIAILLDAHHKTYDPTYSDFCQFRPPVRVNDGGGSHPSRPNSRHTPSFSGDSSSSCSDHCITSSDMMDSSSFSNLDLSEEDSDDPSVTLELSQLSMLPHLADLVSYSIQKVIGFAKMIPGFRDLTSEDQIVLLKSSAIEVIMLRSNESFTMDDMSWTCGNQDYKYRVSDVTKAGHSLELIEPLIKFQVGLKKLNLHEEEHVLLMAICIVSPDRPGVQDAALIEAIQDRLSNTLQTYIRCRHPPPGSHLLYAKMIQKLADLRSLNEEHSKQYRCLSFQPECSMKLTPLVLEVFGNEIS
Method in brief: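 VDR-UAS-bla HEK293T cells, 2000/well, 2% charcoal-stripped FBS; compound titration 16 h at 37 C; CCF4 beta-lactamase ratio read. Normalized to 50 nM 1-alpha,25-dihydroxyvitamin D3 (100%) and DMSO; Hill fit gives EC50, efficacy.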

[17] = target: Retinoic acid receptor RXR-alpha (Homo sapiens) (UniProt P19793); experiment: qHTS assay for small molecule antagonists of retinoid X receptor alpha signaling (AID 588546; active means well fitted inhibition curve with a large enough effect in the signal ratio, with a control signal flat, not every such curve was filed as active; the % refers to the signal ratio;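 further: cells stimulated with 9-cis-retinoic acid as agonist; on the % scale 0 is the no-effect control and ±100 the full control effect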); conditions: HEK293T RXRa-UAS-bla, beta-lactamase ratio, antagonist mode
Retinoic acid receptor RXR-alpha (Homo sapiens), sequence (P19793 whole entry, looked up): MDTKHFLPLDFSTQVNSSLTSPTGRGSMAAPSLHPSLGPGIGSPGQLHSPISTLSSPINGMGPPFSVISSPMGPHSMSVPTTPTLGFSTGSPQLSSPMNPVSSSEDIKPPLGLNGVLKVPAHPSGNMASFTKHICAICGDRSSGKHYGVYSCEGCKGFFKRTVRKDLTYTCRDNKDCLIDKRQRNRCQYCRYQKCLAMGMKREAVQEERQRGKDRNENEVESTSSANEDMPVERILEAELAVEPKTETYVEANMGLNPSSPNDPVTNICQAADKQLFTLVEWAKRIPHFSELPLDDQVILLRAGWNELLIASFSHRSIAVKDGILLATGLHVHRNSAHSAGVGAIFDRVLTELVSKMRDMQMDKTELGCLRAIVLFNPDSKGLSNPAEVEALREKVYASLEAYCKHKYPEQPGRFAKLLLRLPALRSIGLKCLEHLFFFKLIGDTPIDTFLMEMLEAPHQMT
Method in brief: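 Beta-lactamase reporter inhibition, read as CCF4 fluorescence ratio (ex 405, em 460/530 nm) after 2 h at RT. HEK293T UAS-bla cells, 2500/well, were stimulated with 9-cis-RA at 500 or 100 nM final alongside test compound for 18 h at 37 C.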

[18] = qHTS assay for environmental chemicals that activate the Aryl hydrocarbon Receptor (AhR) signaling pathway (AID 651777); conditions: 1A2-DRE human hepatoma cells, luciferase, 24 h; activation: hits give high values; further: % of control where 0% means no effect; nearly all actives have a fitted effect of over 15% in size
Method in brief: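 AhR activation is scored as a rise in luciferase from a stable DRE–CYP1A2 promoter construct in human hepatoma cells. Treatment lasts 24 hr at 37 C; detection uses One-Glo after 30 min at room temperature.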

[19] = target: Nuclear receptor subfamily 1 group I member 2 (Rattus norvegicus) (UniProt Q9R1A7); experiment: qHTS assay for small molecule activators of the rat pregnane X receptor (rPXR) signaling pathway (AID 651751; call rule not given here; further: 0% is about no effect); conditions: rPXR reporter cells, luciferase (One-Glo), 24 h
Nuclear receptor subfamily 1 group I member 2 (Rattus norvegicus), sequence (Q9R1A7 whole entry, looked up): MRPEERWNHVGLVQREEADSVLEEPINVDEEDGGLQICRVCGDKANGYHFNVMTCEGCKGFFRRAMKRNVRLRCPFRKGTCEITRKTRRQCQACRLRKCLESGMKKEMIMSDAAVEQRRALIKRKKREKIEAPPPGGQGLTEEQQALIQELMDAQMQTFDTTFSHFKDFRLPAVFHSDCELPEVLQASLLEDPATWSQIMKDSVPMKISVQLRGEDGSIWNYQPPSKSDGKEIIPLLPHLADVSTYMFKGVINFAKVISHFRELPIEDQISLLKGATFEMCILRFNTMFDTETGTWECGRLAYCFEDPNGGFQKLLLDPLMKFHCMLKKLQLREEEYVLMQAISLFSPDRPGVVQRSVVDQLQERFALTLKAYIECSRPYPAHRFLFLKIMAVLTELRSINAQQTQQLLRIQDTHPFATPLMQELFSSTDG

[20] = Cell Viability - Mesenchymal (AID 546); conditions: mesenchymal cells viability, qHTS; series mostly up to 91.7 µM;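 further: cells exposed to compound for 40 hours before reading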
Method in brief: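 Normal human renal glomerulus-derived kidney mesenchymal cells, 1000 per well in complete medium, were treated with compounds for 40 hr at 37 °C. Viability was read as intracellular ATP by CellTiter-Glo luminescence; AC50 values came from Hill-equation fits of qHTS concentration-response data.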

Nc1cc(Cl)cc(Cl)c1
inactive: Potency [1] > 92 µM | Potency [2] | Potency [3] | outcome [4] | outcome [5] | outcome [6] | outcome [7] | outcome [8] | Potency [9] | Potency [10] | Potency [11] | Potency [12] | Potency [13] | Potency [14] | outcome [15] | outcome [16] | max response [17] 0.872% | activation [18] -0.276% | max response [19] -0.532%

Oc1ccc(Cl)c(Cl)c1Cl
inactive: Potency [1] > 92 µM | Potency [2] | Potency [3] | outcome [4] | outcome [5] | outcome [6] | outcome [7] | outcome [8] | Potency [9] | Potency [10] | Potency [11] | Potency [12] | Potency [13] | Potency [14] | outcome [15] | outcome [16] | activation [18] 3.11% | max response [19] 8.33%

[O-][Cl+2]([O-])O
inactive: Potency [1] > 92 µM | Potency [2] | Potency [3] | outcome [4] | outcome [5] | outcome [6] | outcome [7] | Potency [9] | Potency [10] | Potency [12] | Potency [13] | Potency [14] | outcome [15] | outcome [16] | max response [17] -4.77% | activation [18] 0.0972% | max response [19] 2.81%

C=CC(=O)OC
inactive: Potency [2] | Potency [3] | outcome [4] | Potency [20] | outcome [6] | outcome [7] | outcome [8] | Potency [9] | Potency [10] | Potency [11] | Potency [12] | Potency [14] | outcome [15] | outcome [16] | max response [17] -3.6% | activation [18] 1.42% | max response [19] 0.297%

CC(C)OS(C)(=O)=O
inactive: Potency [2] | Potency [3] | outcome [4] | Potency [20] | outcome [6] | outcome [7] | outcome [8] | Potency [9] | Potency [11] | Potency [12] | Potency [13] | Potency [14] | outcome [15] | outcome [16] | activation [18] 1.58% | max response [19] -0.369%

CCOC(=O)CBr
inactive: Potency [1] > 92 µM | Potency [2] | Potency [3] | outcome [4] | outcome [5] | outcome [6] | outcome [8] | Potency [9] | Potency [10] | Potency [11] | Potency [12] | Potency [14] | outcome [15] | outcome [16] | activation [18] -0.43% | max response [19] 2.21%

Oc1cc(Cl)cc(Cl)c1
inactive: Potency [2] | Potency [3] | Potency [20] | outcome [5] | outcome [7] | outcome [8] | Potency [9] | Potency [10] | Potency [11] | Potency [12] | Potency [13] | Potency [14] | outcome [15] | outcome [16] | max response [17] -5.58% | activation [18] 1.21% | max response [19] 0.776%

N#CC(O)c1ccccc1 (configuration not stated)
inactive: Potency [1] > 92 µM | Potency [2] | Potency [3] | Potency [20] | outcome [5] | outcome [6] | outcome [7] | outcome [8] | Potency [9] | Potency [10] | Potency [11] | Potency [12] | Potency [13] | Potency [14] | outcome [16] | max response [17] 0.403% | activation [18] 0.286% | max response [19] 0.679%

Cc1cc(C)cc(OP(=O)(Oc2cc(C)cc(C)c2)Oc2cc(C)cc(C)c2)c1
inactive: Potency [1] > 92 µM | Potency [3] | outcome [4] | Potency [20] | outcome [5] | outcome [6] | outcome [7] | outcome [8] | Potency [9] | Potency [10] | Potency [11] | Potency [12] | Potency [13] | outcome [16] | max response [17] 28.5% | activation [18] 12.8%

C=CCOCC1CO1 (configuration not stated)
inactive: Potency [1] > 92 µM | Potency [2] | Potency [3] | outcome [4] | Potency [20] | outcome [5] | outcome [7] | Potency [9] | Potency [10] | Potency [11] | Potency [12] | Potency [13] | Potency [14] | outcome [15] | outcome [16] | max response [17] 9.76% | activation [18] -0.262% | max response [19] -1.61%
